A number with no mark means an inactive call. Active and inactive are the calls of the source. No rule for the calls is given here.
Tested on: HIV-1 nucleocapsid protein NCp7 (binding to TG oligonucleotide)
Assay: HIV Nucleocapsid (AID 346);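 also: potency is for inhibitors that block NC binding and lower polarization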
Conditions: HIV-1 NC / fluorescein-TGTGTGTG probe, fluorescence polarization
Procedure, shortened: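 Fluorescence polarization readout: labelled TG4xF oligo (10 nM) with 100 nM nucleocapsid protein, high-salt (250mM NaCl) Hepes pH 7.5 buffer containing zinc and fresh reducing agents. Compounds added by pin tool; incubation 1 hr, room temperature.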
Potency is read from the fitted curve at half-maximal effect.

Structure (SMILES) | Potency
N#Cc1cccc(-c2cncnc2NCc2cccnc2)c1 | > 20 µM
CN(C)c1nc(-c2cccc(NS(C)(=O)=O)c2)nc2ccccc12 | > 20 µM
N#CCCn1c(=O)c(CCc2ccccc2)nc2cnc(Oc3cccc(Cl)c3)nc21 | > 20 µM
CN(C)c1ccc(-c2cncnc2NCc2cccnc2)cc1 | > 20 µM
COc1ccc(-c2nc3cnc(Nc4ccccc4)nc3n(Cc3cccs3)c2=O)cc1 | > 16 µM
CS(=O)(=O)Nc1cccc(-c2ccc3ncnc(NC4CCNCC4)c3c2)c1 | > 20 µM
CN(C)Cc1ccccc1-c1nccc(NCc2cccs2)n1 | > 20 µM
CN(C)c1ncnc2ccc(-c3cccc(C#N)c3)cc12 | > 20 µM
CS(=O)(=O)Nc1cccc(-c2ccc3ncnc(NCc4cccnc4)c3c2)c1 | > 20 µM
Cc1nc2cnc(Nc3ccccc3)nc2n(C)c1=O | > 4 µM
Cn1cc(-c2nc3cnc(Oc4cccc(Cl)c4)nc3n(CCC#N)c2=O)c2ccccc21 | > 20 µM
O=c1c(CCc2ccccc2)nc2cnc(N3CCOCC3)nc2n1CCc1ccccc1 | > 20 µM
COc1cccc(-c2ccc3ncnc(NCc4ccc(OC)cc4OC)c3c2)c1 | > 20 µM
COc1ccc(NC(=O)N2CCCC3(CCN(S(=O)(=O)c4ccccc4)CC3)C2)cc1 | > 20 µM
COc1cccc(Cn2c(=O)cnc3cnc(N4CCN(C)CC4)nc32)c1 | > 20 µM
c1cncc(CNc2nc(-c3ccc4c(c3)OCO4)nc3ccccc23)c1 | > 20 µM
COc1ccc(CNc2ccnc(-c3ccccc3Cl)n2)c(OC)c1 | > 20 µM
COc1cccc(-c2nccc(NCc3cnc(C)cn3)n2)c1 | > 20 µM
O=C(c1ccncc1)N1CCC2(CCN(Cc3cc(C(F)(F)F)cc(C(F)(F)F)c3)CC2)CC1 | > 20 µM
COc1ccc(CNc2ccnc(-c3ccccc3C(F)(F)F)n2)c(OC)c1 | > 20 µM
CC(C)CN1CCC2(CC1)CCN(C(=O)c1cc(C(F)(F)F)cc(C(F)(F)F)c1)CC2 | > 20 µM
COc1ccc(CNc2ccnc(-c3cccc(C#N)c3)n2)c(OC)c1 | > 20 µM
CN(C)c1ncc2nc(-c3cccs3)c(=O)n(C3CC3)c2n1 | 0.297 µM (active)
N#CCCn1c(=O)c(-c2cc(F)cc(F)c2)nc2cnc(OCc3ccccc3)nc21 | > 20 µM
COc1ccccc1-c1cc(NCc2cccnc2)ncn1 | > 20 µM

Structure (SMILES) | Potency
Cc1nc2cnc(N3CCN(C)CC3)nc2n(Cc2ccc(F)cc2)c1=O | > 20 µM
O=c1cnc2cncnc2n1Cc1ccccc1 | > 4 µM
Cc1noc(C)c1-c1nccc(Nc2ccc(F)cc2)n1 | > 20 µM
N#CCCn1c(=O)c(-c2ccccc2)nc2cnc(Oc3ccccc3)nc21 | > 20 µM
O=c1cnc2cnc(N3CCNCC3)nc2n1CCc1ccccc1 | > 20 µM
COCCn1c(=O)cnc2cnc(OC)nc21 | > 20 µM
CCNc1ncc2nc(-c3cc(F)cc(F)c3)c(=O)n(Cc3cccs3)c2n1 | > 20 µM
O=c1c(-c2ccc(F)cc2)nc2cnc(N3CCNCC3)nc2n1Cc1cccs1 | > 20 µM
Cc1nc2cnc(N(C)C)nc2n(-c2ccccc2)c1=O | > 4 µM
CCNc1ncc2nc(-c3cc(F)cc(F)c3)c(=O)n(CCC#N)c2n1 | 19.8 µM
CN(Cc1ccco1)c1ccnc(-c2ccccc2C(F)(F)F)n1 | > 20 µM
CCNc1ncc2nc(-c3ccccc3)c(=O)n(Cc3cccs3)c2n1 | > 20 µM
O=C(c1cc(C(F)(F)F)cc(C(F)(F)F)c1)N1CCC[C@@]2(CCN(c3ncccn3)C2)C1 | > 20 µM
N#Cc1ccc(CN2CC3(CCN(C(=O)c4cc(C(F)(F)F)cc(C(F)(F)F)c4)CC3)C2)cc1 | > 20 µM
CC(=O)NCCNc1nc(-c2cccnc2)nc2ccccc12 | > 20 µM
CN(C)Cc1ccccc1-c1cc(N(C)Cc2ccco2)ncn1 | > 20 µM
Cc1nc2cnc(Nc3ccccc3)nc2n(CCc2ccccc2)c1=O | > 20 µM
Cc1noc(C)c1C(=O)N1CCC2(CCCN(Cc3ccccc3)C2)CC1 | > 20 µM
COc1ccc(-n2c(=O)c(-c3cccs3)nc3cnc(Nc4ccccc4)nc32)cc1 | 4.01 µM (active)
CN1CCN(c2ncc3nc(-c4ccc(Cl)cc4)c(=O)n(CCC#N)c3n2)CC1 | > 20 µM
COc1ccccc1-c1cncnc1NCc1cnc(C)cn1 | > 20 µM
Cc1noc(C)c1-c1cc(N2CCNCC2)ncn1 | > 20 µM
Cn1cccc1C(=O)N1CCC2(CCCN(c3ccc(-c4ccccc4)cc3)C2)CC1 | > 20 µM
CS(=O)(=O)N1CCC2(CC1)CN(c1ccncc1)C2 | > 4 µM
O=C(Nc1cccc(F)c1)N1CC[C@@]2(CCCN(C(=O)c3ccncc3)C2)C1 | > 20 µM

Structure (SMILES) | Potency
CS(=O)(=O)Nc1cccc(-c2cncnc2Nc2ccc(F)cc2)c1 | > 20 µM
N#Cc1cccc(-c2nccc(-n3ccnc3)n2)c1 | > 20 µM
CN1CCN(c2ccnc(-c3ccc(N(C)C)cc3)n2)CC1 | > 20 µM
COCCn1c(=O)cnc2cnc(Oc3ccccc3)nc21 | > 20 µM
COCC(=O)N1CCC[C@@]2(CCN(c3ccccn3)C2)C1 | > 20 µM
COc1ccc(Oc2ncc3nc(C)c(=O)n(C)c3n2)cc1 | > 20 µM
CN(C)C(=O)c1ccc(-c2nccc(-n3ccnc3)n2)cc1 | > 20 µM
COc1ccc(C(=O)N2CCC3(CC2)CCN(C(c2ccccc2)c2ccccc2)CC3)cc1 | > 20 µM
O=C(Oc1ccccc1)N1CCC[C@@]2(CCN(c3ccccn3)C2)C1 | > 20 µM
Cn1c(=O)c(CCc2ccccc2)nc2cnc(OCc3ccccc3)nc21 | > 20 µM
Clc1ccccc1-c1nc(N2CCNCC2)c2ccccc2n1 | > 20 µM
c1csc(CNc2nc(-c3ccc4c(c3)OCO4)nc3ccccc23)c1 | > 20 µM
COc1ccccc1-c1cncnc1Nc1ccccc1 | > 20 µM
CN(C)C(=O)c1ccc(-c2nccc(NCc3cccs3)n2)cc1 | > 20 µM
COc1ncc2nc(-c3ccc(Cl)cc3)c(=O)n(CCC#N)c2n1 | > 20 µM
CCNc1ncc2nc(-c3cc(F)cc(F)c3)c(=O)n(-c3ccccc3)c2n1 | > 4 µM
COc1ccc(CNc2ncnc3ccc(-c4ccc(C(=O)N(C)C)cc4)cc23)c(OC)c1 | > 20 µM
COCC(=O)N1CCC2(CC1)CCN(C(c1ccccc1)c1ccccc1)CC2 | > 20 µM
c1cncc(-c2ccc3ncnc(NC4CCNCC4)c3c2)c1 | > 20 µM
COc1ccc(C(=O)N2CCC3(CCN(C(=O)Nc4ccccc4)CC3)CC2)cc1 | > 20 µM
CNc1ccnc(-c2c(C)noc2C)n1 | > 20 µM
Cc1noc(C)c1C(=O)N1CCC[C@@]2(CCN(C(c3ccccc3)c3ccccc3)C2)C1 | > 4 µM
O=C(c1cccc(F)c1)N1CCC2(CCN(Cc3ccncc3)CC2)CC1 | > 20 µM

Source: PubChem BioAssay (NCATS)
